PubChem BioAssay (NCI)
Where “and” joins values, the source holds several entries; their conditions need not be identical. Equal values may be shown once. About 83,000 compounds went through this panel and 20% of them were active in at least one assay; those are over-represented in the sample as a whole.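 Method: cells in 96-well plates; compound added at one concentration; 48 h incubation; percent growth measured; values under 10 scored active.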 Calls of active or inactive are those of the source.

What follows are compounds tested on HOP-62 NSCLC (assay: NCI-60 one-dose screen, 48 h (100 = growth as untreated, 0 = no growth, -100 = all killed)). Settings: 10 µM unless noted.

Row | Structure (SMILES) | growth
1 | O=C(c1ccc(Cl)cc1)C(NCCO)c1ccc(Cl)cc1 (centres undefined) | 87.5% (inactive)
2 | Cc1ccc(S(=O)(=O)Nc2ccc3cc([N+](=O)[O-])ccc3c2[N+](=O)[O-])cc1 | 92.7% (inactive) and 95% (inactive)
3 | COc1c(/C(C)=N/N=c2sc(C(C)=O)nn2-c2ccc(Cl)cc2)c(Oc2ccccc2)c(OC)c2occc12 | 88.6% (inactive) and 98.3% (inactive)
4 | CCOc1ccc2c(S(=O)(=O)O)cccc2c1[N+](=O)[O-] | 102% (inactive) and 105% (inactive)
5 | CCN(CC)C(=O)c1cccnc1 | 119% (inactive)
6 | COc1ccc(S(=O)(=O)N2CCOCC2)cc1NC(=O)c1[nH]c(C)c2c1CCCCC2=O | 109% (inactive) and 33.8% (inactive)
7 | CCC(=O)C(CC)c1cccc(OC)c1 (centres undefined) | 122% (inactive)
8 | C[N+](C)(C)CN1C(=O)c2ccccc2C1=O | 96% (inactive)
9 | CO/N=C/C=C\C(=O)N/C=C/C[C@H]1/C=C/[C@H](O)/C=C\C=C\c2cccc(O)c2C(=O)O1 | 19.5% (inactive) and 17.4% (inactive)
10 | CCN(CC)CCCC(C)Nc1cnc(C(=O)Nc2cc(F)cc3cccnc23)cn1 (centres undefined) | 64.1% (inactive) and -14.1% (active)
11 | CN(C)c1ccc(/C=C(\C#N)c2ccccc2)cc1 | 48.3% (inactive) and 31.4% (inactive) and 36.6% (inactive)
12 | CN(C)CCCN1c2ccccc2Sc2ccc(Cl)cc21 | 77.1% (inactive) and 107% (inactive) and 95.2% (inactive)
13 | O=S(=O)(Nc1ccccc1)C1CCCCC1 | 107% (inactive) and 101% (inactive)
14 | CC1=C(/C=C/C(C)=C/C=C/C(C)=C/C(=O)Nc2ccc(O)cc2)C(C)(C)CCC1 | 88.6% (inactive)
15 | COc1cc(C(=O)N/N=C/c2ccc(N(C)C)cc2)cc(OC)c1OC | 49% (inactive)
16 | CC1(c2ccc3ccccc3c2)CCC(=O)O1 (centres undefined) | 93.5% (inactive)

Each compound was assayed on NCI-H460 lung in the same assay as above. Settings: 10 µM.

Row | Structure (SMILES) | growth
17 | CNC(=O)c1cc(Oc2ccc(CC(=O)Nc3cc(C(C)(C)C)nn3C)cc2)ccn1 | 66.7% (inactive)
18 | CC#C[C@]1(O)CC[C@H]2[C@@H]3CCC4=CC(=O)CCC4=C3[C@@H](c3ccc4c(c3)OCO4)C[C@@]21C | 90.5% (inactive)
19 | CCc1ccccc1-n1c(N)c(C#N)c(-c2ccc(OC)c(OC)c2)c(C#N)c1=O | 121% (inactive)
